Laboratory results: PubChem BioAssay (NCI)
Compounds without any hit were thinned out: in the full panel of roughly 83,000, 20% have a hit.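 Negative percent growth values reflect cell death: -40 means 40% of the cells present at the start died, and -100 means all died.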 Unmarked numbers belong to inactive results. Calls of active or inactive are those of the source.

Test system: LOX IMVI melanoma
Assay: NCI-60 one-dose screen, 48 h (100 = growth as untreated, 0 = no growth, -100 = all killed)
Settings: 10 µM unless noted
Description: Growth inhibition of the LOX IMVI human tumor cell line is measured as a screen for anti-cancer activity. Cells are grown in 96 well plates and exposed to the test compound for 48 hours. Compounds are tested at a single concentration, which is 10^-5 M for most compounds. The reported endpoint is percent growth (GI% or GIPRCNT), where numbers from 0 - 100% represent growth inhibition, and numbers from -100% - 0 represent cell death. For example, a value of 40 represents 60% growth inhibition. A value of 0 means no net growth occurred over the course of the experiment. A value of -40 indicates 40% of cells at the beginning of the experiment died by the end of the experiment. A value of -100 means all cells are dead at the end of the experiment.
NCI-60 Human Tumor Cell Lines Screen was performed using the standard one-dose NCI protocol, which is described in more detail at https://dtp.cancer.gov/discovery_development/nci-60/default.htm.
Compounds with GIPRCNT values below 10 were considered active. Activity score was based on GIPRCNT using the following formula: […]
Score is 0 for GIPRCNT values of 100 or above, 50 for GIPRCNT values of 0, and 100 for GIPRCNT values of -100.

Compound | growth
COc1cc(/C=C/c2nc(Nc3ccc(S(=O)(=O)Nc4cc(C)on4)cc3)c3ccccc3n2)ccc1O | 59.5%
O=C1C2=C(CCN(Cc3ccccc3)C2)N2CCN=C2N1Cc1ccc(F)cc1F | 39.3%
Clc1ccc(/C=N\N=c2\scc(-c3ccc(Cl)cc3)n2/N=C/c2ccc(Cl)cc2)cc1 | 109%
CCC(O)(C(c1ccccc1)c1ccccn1)C(c1ccccc1)c1ccccn1 (stereo not given) | 98%
CN(C)c1ccc(/C=C2\C=C(c3ccccc3)N(CCc3ccccc3)C2=O)cc1 | 48.9%
COc1ccc(-c2nc3sccn3c2/C=C/C(=O)c2c[nH]c3ccccc23)cc1 | 37.5%
O=C1CSC(c2ccc(O)cc2)N1c1nnc(Cn2cnnc2)o1 (stereo not given) | 99.9%
COc1ccc(-c2nc3ccccn3c2/C=C/C(=O)c2cc(OC)c(OC)c(OC)c2)cc1 | 44.2%
O=C(Oc1ccc([N+](=O)[O-])cc1)c1ccc(CBr)cc1 | 67.2%
CO/C(=C1/NC(=O)C(Cc2ccc(O)c(Br)c2)N(C)C(=O)C(C)NC(=O)CCC/C=C(\C)CCC(C)OC1=O)c1ccccc1 (stereo not given) | -34.2% (active)
O=C(CCl)N1c2cccc3cccc(c23)N(C(=O)CCl)C1c1cn(-c2ccccc2)nc1-c1cccc([N+](=O)[O-])c1 | 26.6%
CNC(=O)c1c(NC(=O)c2ccc(C(C)(C)C)cc2)sc2c1CCC(=O)C2 | 8.5% (active)
O=S(=O)(Nc1ccsc1-c1nc(-c2ccccc2)no1)c1cc(Cl)cc(Cl)c1 | 96.5%
CCCCN1CCN(c2ccc3nc(-c4ccc5nc(-c6cc(OC)c(OC)c(OC)c6)[nH]c5c4)[nH]c3c2)CC1 | 40.7%
CN(C)c1ccc2cc(-c3ccc(Cl)c(Cl)c3)c(N)nc2c1 | 20.6%
N#C/C(=C\c1ccc2c(c1)OCO2)n1nnc2ccccc21 | -11% (active)
N#C/C(=C\c1ccc(Br)cc1)n1nnc2cc(Cl)c(Cl)cc21 | -9.55% (active)
CCCCNCC(=O)Nc1ccc(C(=O)OCC)cc1 | 103%
Cc1cn(C2CCCCC2)c(=O)[nH]c1=O | 111%
Fc1ccc(Nc2nc(Nc3ccc(-c4nc5ccccc5[nH]4)cc3)c3cn[nH]c3n2)cc1 | -64.6% (active)

Compound | growth
O=C(NC(=S)Nc1ccc(-c2nc3ccccc3[nH]2)cc1)c1ccc2ccccc2c1 | -45.8% (active)
Cc1cc(-c2ccc(N(C)C)cc2)c2sc(=O)[nH]c2n1 | 51.6%
COc1ccc(/C=C2\COc3ccc(O)cc3C2=O)cc1OC | 11.6%
Nc1nc(I)c2ncn(C3OC(CO)C(O)C3O)c2n1 (stereo not given) | 93.5%
O=C(CC1Sc2ccccc2NC1=O)NNc1ccc(F)cc1 (stereo not given) | 18.5%
CCn1c(Sc2nnc(NC(C)=O)s2)nc2c1c(=O)n(C)c(=O)n2C | 90%
Cc1cc(-c2ccccc2)cc(SC#N)[n+]1[O-] | 29.7%
O=C(NCOC(O)C(Cl)(Cl)Cl)NCOC(O)C(Cl)(Cl)Cl (stereo not given) | 97.7%
N=C(N)c1ccc(-c2ccc(-c3ccc(Cl)cc3Cl)o2)nc1 | -82.6% (active)
CNC(=O)c1cc(Oc2ccc3nc(NC(=O)Nc4cc(C(F)(F)F)cc(C(F)(F)F)c4)sc3c2)ccn1 | -87.5% (active)
CN(C)c1ccc(/C=N/NC(=O)COc2cc(=O)n(C)c3ccccc23)cc1 | 99.8%
COc1ccc2c(c1)/C(=C\c1sc(=S)[nH]c1O)C(C(=O)O)=N2 | 96.6%
Cc1ccc(NSc2ccccc2[N+](=O)[O-])cc1 | 35%
CCCCn1c(=O)[nH]c(N)c(C(c2ccc(F)cc2)c2c(N)[nH]c(=O)n(CCCC)c2=O)c1=O | 58.9%
O=C1CSC(c2ccccc2O)N1c1nnc(Cn2cnnc2)o1 (stereo not given) | 78.5%
C[C@@H]1C(=O)N(C[C@@H](Cc2ccccc2)NC(=O)OCc2ccccc2)[C@]1(Cc1ccccc1)C(=O)OCc1ccccc1 | 51.8%
CCCCOc1nc2ccc(Cl)cc2cc1/C=C/C(=O)/C=C1/CC(c2cc3cc(Cl)ccc3nc2OCCCC)Nc2ccccc2N1 (stereo not given) | 94.4%
O=C(CCCCCCCn1cc(-c2cccnc2)nn1)Nc1ccccc1-c1ccccc1 | 57.3%
COc1ccc(/C(C)=C(\c2ccc(Cl)cc2)c2ccc(OCCN3CCCCC3)cc2)cc1F | -73.1% (active)
Clc1ccc(-c2nnc(Cn3ccnc3)o2)cc1 | 112%
